Each structure is given as a SMILES string. Out of some 340,000 compounds screened, about 1,000 (0.29%) were called active. Cut-off read from the data, not from the text of the source: inconclusive = inhibition above about 29% without an active follow-up result; inactive = below that. Only a sample is shown. Results with a measured potency or affinity are listed apart.

The values that follow come from PubChem BioAssay AID588689 (Southern Research Specialized Biocontainment Screening …, 2011).

This assay concerns the target Genome polyprotein (Dengue virus type 2 (strain 16681-PDK53)) (UniProt P29991). Put plainly: Dengue-2 NS5 methyltransferase inhibitors, primary screen, biochemical, confirmation dose response (AID 588689). The note with it: Dengue-2 NS5 methyltransferase capping enzyme assay, at 25 µM, stronger effect = higher value.
The mark [1] stands for this setting: measured here: pilot screen replicate inhibition.

The inhibition is the relative decrease from the control value, in per cent. For `COCCn1c(C)cc(C(=O)CSc2nnnn2C2CCCC2)c1C`, the inhibition was -0.76% (inactive).

Consider `CCOP(=O)(OCC)c1nc(/C=C/c2ccccc2)oc1NCc1ccc(OC)cc1`, for which the inhibition was -2.05% (inactive).

As to `O=S(=O)(Cc1ccccc1)Nc1ccccc1`, the inhibition was 1.96% (inactive). Also, the inhibition under setting [1] was -2.12%.

Turning to `Cc1ccc(NS(=O)(=O)Cc2ccccc2)nc1`, the inhibition is -2.96% (inactive).

As for `CNC(=O)NC(=S)NC(=O)c1ccccc1Cl`, the inhibition was 2.96% (inactive).

For `Cc1ccc2c(c1)c(C1=NC(=S)NC1=O)c(O)n2C`, the inhibition was -5.15% (inactive).

For `COc1cc2c3c(c1)c(C1=NC(=S)NC1=O)c(O)n3C(C)(C)C=C2C`, the inhibition was 5.22% (inactive).

In the case of `CC1(C)O[C@@H]2[C@H](O1)[C@@H](CO)O[C@H]2n1cc(Br)c(=O)[nH]c1=O`, the inhibition is -17.6% (inactive).

Turning to `NCCCC[C@@H]1NC(=O)c2cc([N+](=O)[O-])cc(F)c2NCCCC[C@@H](C(N)=O)NC(=O)CNC1=O`, the inhibition was -4.1% (inactive).

For the compound `O=C(NCc1ccco1)c1nnc(Cc2ccc(F)cc2)o1`, the inhibition was 2.07% (inactive).

On to `COc1ccc(-c2cc(-c3ccccc3)c(C#N)c(SCC(=O)O)n2)cc1`, for which the inhibition is 14% (inactive).

Turning to `N#Cc1c(-c2ccc(Cl)cc2)cc(-c2ccccc2)nc1SCC(=O)O`, the inhibition was 1.16% (inactive).

On to `O=C(O)c1cccc2c1/C(=N/Nc1ccc([N+](=O)[O-])cc1[N+](=O)[O-])c1ccccc1-2`, for which the inhibition was 20.5% (inactive).

Take `Cc1ccccc1CS(=O)(=O)c1ncc(Cl)c(C(=O)Nc2ccc(F)cc2)n1`: the inhibition is -55.8% (inactive).

For the compound `Cc1nnc(NC(=O)c2nc(S(=O)(=O)Cc3ccccc3C)ncc2Cl)s1`, the inhibition is 27.3% (inactive).

Take `Cc1cccc(CS(=O)(=O)c2ncc(Cl)c(C(=O)NCc3ccccc3)n2)c1`: the inhibition is -74.2% (inactive).

Regarding `CC(=O)Nc1ccc(NC(=O)c2nc(S(=O)(=O)Cc3ccccc3)ncc2Cl)cc1`, the inhibition was -50.4% (inactive).

On to `Cc1nnc(NC(=O)c2nc(S(=O)(=O)Cc3ccccc3)ncc2Cl)s1`, for which the inhibition is 19.6% (inactive).

As for `Cc1ccc(NC(=O)c2nc(S(=O)(=O)Cc3ccccc3)ncc2Cl)cc1`, the inhibition is -43.4% (inactive).

For the compound `CSc1ncc(Cl)c(C(=O)Nc2nnc(SC)s2)n1`, the inhibition was 5.42% (inactive).

Consider `COC(=O)c1ccc(NC(=O)c2nc(S(=O)(=O)Cc3cccc(C)c3)ncc2Cl)cc1`, for which the inhibition was -59.7% (inactive).

Consider `O=C(c1cc(-c2ccc(Br)cc2)nc2ccccc12)N1CCC1`, for which the inhibition was -2.19% (inactive).

Turning to `COc1ccccc1N1CCN(C(=O)c2oc3c(c2C)C(=O)CC(C)(C)C3)CC1`, the inhibition is 4.65% (inactive).

Take `O=C(N/N=C/C(Cl)=C\c1ccccc1)c1cnccn1`: the inhibition was -6.4% (inactive).

For `C=CC[C@H](CC(=O)N[C@H](CO)Cc1ccccc1)C(=O)N[C@@H](COC(=O)[C@H](CC=C)CC(=O)OC(C)(C)C)Cc1c[nH]c2ccccc12`, the inhibition is -0.83% (inactive).

Consider `COc1ccc(/C=C2/SC(=O)N(CCC(=O)Nc3ccc(S(=O)(=O)Nc4nccs4)cc3)C2=O)cc1`, for which the inhibition was -5.09% (inactive).

Consider `O=C(/C(=C(/[O-])c1ccccc1)[n+]1ccccc1)c1ccc([N+](=O)[O-])cc1`, for which the inhibition was 3.25% (inactive).

On to `CCCc1ncc(CN2CCCCC2C(=O)Nc2ccc(Oc3ccccc3)nc2)cn1` (stereo not drawn), for which the inhibition is -5.15% (inactive).

In the case of `CCCCn1c(N)c(N(C)C(=O)c2cn(-c3ccccc3)nc2-c2ccccc2)c(=O)[nH]c1=O`, the inhibition was -2.61% (inactive).

For the compound `NS(=O)(=O)c1ccc2nc(NC(=O)Nc3ccc(F)cc3)sc2c1`, the inhibition is -9.52% (inactive).

For `O=C(Nc1ccc(Cl)c(S(=O)(=O)N2CCOCC2)c1)c1cccs1`, the inhibition is -1.55% (inactive).

For `Cc1cccc(CS(=O)(=O)c2ncc(Cl)c(C(=O)Nc3c(C)cccc3C)n2)c1`, the inhibition is -57.4% (inactive).

Consider `CC(=O)Nc1ccc(NC(=O)c2nc(S(=O)(=O)Cc3cccc(C)c3)ncc2Cl)cc1`, for which the inhibition was -42.6% (inactive).

As for `O=C(Nc1ncccc1O)c1ccc2c(c1)OCO2`, the inhibition is 0.74% (inactive).

For `Cc1cc(Cl)ccc1OCC(=O)Nc1ccccc1C(=O)N1CCOCC1`, the inhibition was 5.18% (inactive).

`O=C1NC(=S)NC1(c1ccccc1)c1ccccc1`: the inhibition was -4.65% (inactive).

Consider `O=C1CC(c2ccccc2)NC(=S)N1` (stereo not drawn), for which the inhibition is 3.85% (inactive).

With `CCCCSc1nc(O)c(C2OC(=O)c3c2ccc(OC)c3OC)c(=O)n1C` (stereo not drawn), the inhibition was -5.49% (inactive).

As for `CCCSc1nc(O)c(C2OC(=O)c3c2ccc(OC)c3OC)c(=O)n1-c1ccccc1` (stereo not drawn), the inhibition was 11.7% (inactive).

On to `CCCCSc1nc(O)c(C2OC(=O)c3c2ccc(OC)c3OC)c(=O)n1-c1ccccc1` (stereo not drawn), for which the inhibition was 17.6% (inactive).

For the compound `CCSc1nc(O)c(C2OC(=O)c3c2ccc(OC)c3OC)c(=O)n1CC` (stereo not drawn), the inhibition is 6.79% (inactive).

For the compound `Cc1cc2c3c([nH]c2cc1S(=O)(=O)NCc1ccc(CN2CCCCCC2)o1)CCCC3=O`, the inhibition is -7.25% (inactive).

On to `Cc1ccc(S(=O)(=O)N/N=C/c2ccc(O)c(O)c2)cc1[N+](=O)[O-]`, for which the inhibition is 0.74% (inactive).

For `CCN(CC)CCNC(=O)c1ccc(NC(=O)c2cc(S(=O)(=O)N3CCCCC3)ccc2N2CCOCC2)cc1`, the inhibition is -2.25% (inactive).

With `COc1ccc(-n2cccc2C=O)cc1`, the inhibition was -11.6% (inactive).

With `Cc1cc2nc3s/c(=C/c4ccc(-c5ccccc5C(=O)O)o4)c(=O)n3c2cc1C`, the inhibition was -33.6% (inactive).

On to `COc1cc(/C=C2\C(C)=C(C#N)c3nc(N)c(C#N)c(C)c32)ccc1OCC(=O)O`, for which the inhibition was -6.96% (inactive).

Consider `Cc1cc2nc(/C(C#N)=C\c3ccc(-c4ccccc4C(=O)O)o3)[nH]c2cc1C`, for which the inhibition is -2.36% (inactive).

On to `CCOC(=O)CSc1nc(N)c(C#N)c(-c2ccc(OCC)cc2)c1C#N`, for which the inhibition is -3.48% (inactive).

Regarding `O=C1OC(c2ccccc2)=CC1=Cc1ccccc1O`, the inhibition is -6.29% (inactive).

Take `CC1CCCC(NC(=O)C2N(CCCN3CCCC3)C(=O)C3C(C(=O)Nc4ccc(Cl)cc4)C4C=CC32O4)C1C` (stereo not drawn): the inhibition was -9.14% (inactive).

As for `Cc1cc(C)cc(NC(=O)COC(=O)Cc2ccccc2F)c1`, the inhibition was -2.95% (inactive).

`CS(=O)(=O)NCc1nnc(SCc2c(F)cccc2Cl)o1`: the inhibition was -7.53% (inactive).

As for `C=CCn1c(SCC(=O)/C(C#N)=C(\C)N)nnc1C1CCCCC1`, the inhibition was -2.77% (inactive).

For the compound `CCN(C[C@H]1N[C@@](C)(C(=O)OC)[C@H]2C(=O)N(C)C(=O)[C@@H]12)S(=O)(=O)c1ccc(OC(F)(F)F)cc1`, the inhibition was -7.6% (inactive). Moreover, the inhibition under setting [1] amounted to 0.305%.

Turning to `O=C1/C(=C/C=C/c2ccco2)SC(=S)N1NS(=O)(=O)c1ccccc1`, the inhibition was 64.5% (inactive).

As for `Cc1ccc(S(=O)(=O)NN2C(=O)/C(=C/c3ccc(F)cc3)SC2=S)cc1`, the inhibition was 9.54% (inactive).

For `O=C1/C(=C/c2ccccn2)SC(=S)N1NS(=O)(=O)c1ccccc1`, the inhibition was 8.55% (inactive).

Consider `Cc1ccc(S(=O)(=O)NN2C(=O)/C(=C/c3cccnc3)SC2=S)cc1`, for which the inhibition was 14.3% (inactive).

Consider `O=S(=O)(NCc1nc2ccccc2[nH]1)c1ccccc1`, for which the inhibition is -2.6% (inactive).

For the compound `O=C1/C(=C\c2ccc(Br)cc2)SC(=S)N1NS(=O)(=O)c1ccccc1`, the inhibition is -8.31% (inactive).

Consider `CC(=O)N1C(=O)/C(=C2\SC(=S)N(NS(=O)(=O)c3ccc(C)cc3)C2=O)c2ccccc21`, for which the inhibition was 5.31% (inactive).

Take `O=C(NC1CC1)C1=C[C@@H](c2csc3ccccc23)C[C@@H](OCc2ccc(CO)cc2)O1`: the inhibition was -6.54% (inactive).

Turning to `O=C(COC(=O)C1CC2CCCC(C1)C2=O)Nc1nc(-c2ccc(F)c(F)c2)cs1` (stereo not drawn), the inhibition was 11% (inactive).

As for `CN(C)C(=O)c1ccc(NC(=O)c2cccc(S(=O)(=O)N3CCCc4ccccc43)c2)cc1`, the inhibition is 4.32% (inactive).

In the case of `CC(NC(=O)c1cccnc1)C(c1cccs1)N1CCOCC1` (stereo not drawn), the inhibition was 0% (inactive).

Consider `CSc1cccc(NC(=O)C2CCN(S(=O)(=O)c3cnc[nH]3)CC2)c1`, for which the inhibition is -4.39% (inactive).

For the compound `COc1cccc(CNC(=O)c2cccc(NC(=O)C3=C(C)OCCS3)c2)c1`, the inhibition is -1.39% (inactive).

On to `O=C(Nc1cccc([N+](=O)[O-])c1)N1CCCCCC1`, for which the inhibition is -0.65% (inactive).

For the compound `CC(C)OCCCNC(=O)c1ccc(NS(C)(=O)=O)cc1`, the inhibition was 0% (inactive).

With `Cc1cc(C)c(C(=O)c2ccccc2)c(C)c1`, the inhibition is -9.32% (inactive).

Consider `O=S(=O)(c1ccccc1)N1CCC2(CC1)CO2`, for which the inhibition is -6.64% (inactive).

Turning to `O=C1/C(=C/c2cccnc2)SC(=S)N1NS(=O)(=O)c1ccccc1`, the inhibition is 5.88% (inactive).

In the case of `CCN1C[C@@H]2[C@@H]3C(=O)N(C)C(=O)[C@@H]3[C@](Cc3ccccc3)(C1=O)N2C(=O)c1ccccc1`, the inhibition was 1.65% (inactive).

`CC(=O)C1=C(O)C(=O)N(c2ccc(C)cc2)C1c1ccc([N+](=O)[O-])cc1` (stereo not drawn): the inhibition was 2.73% (inactive).

Regarding `COc1cc(CN2CCCCCC2)c([N+](=O)[O-])cc1OC`, the inhibition was 0% (inactive).

Regarding `COc1ccc(Cl)cc1NC(=O)CN(C)C(=O)c1ccc(OCc2ccccc2)c(OC)c1`, the inhibition is -1.46% (inactive).

As for `O=C(CCCN1C(=O)/C(=C/c2ccccc2Cl)SC1=S)NNC(=O)c1ccc(Cl)cc1Cl`, the inhibition was 3.09% (inactive).

Take `O=C(COc1ccc(Cl)cc1Cl)NN1C(=O)/C(=C\c2ccc(Cl)cc2)SC1=S`: the inhibition is 0% (inactive).

In the case of `CN1CCN(C(=O)CCN2C(=O)/C(=C\c3ccc(Cl)cc3Cl)SC2=S)CC1`, the inhibition was 0% (inactive).

On to `O=C(CCCN1C(=O)/C(=C/c2ccccc2Cl)SC1=S)NNC(=O)c1ccc(Cl)cc1`, for which the inhibition was 28.1% (inactive).

For the compound `O=S(=O)(c1ccc(Cl)cc1)n1c(Cc2ccccc2)nc2ccccc21`, the inhibition is -6.41% (inactive).

As for `CC(C)N(CC#CCC(O)(c1ccccc1)c1ccccc1)C(C)C`, the inhibition is -5.16% (inactive).

As for `Cc1ccc(Cl)cc1NC(=O)CN1C(=O)NC2(CCCCCC2)C1=O`, the inhibition is 3% (inactive).

As for `COCCNC(=O)CCn1nc(-c2ccc(C)cc2)c2ccccc2c1=O`, the inhibition is -3.27% (inactive).

Turning to `NC(=O)c1sc2cc(C(F)(F)F)cnc2c1-c1ccccc1`, the inhibition was 1.48% (inactive).
